Experiment [1] in a line: small molecules captured by biotinylated probe aFSTL3 – biochemical, small-molecule microarray, fluorescence 635/667, stem cell growth factor project, primary screen (AID 1064).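 Also: measures binding of the biotinylated anti-FSTL3 antibody to printed compounds.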 The following applies: higher = more signal.
Experiment [2] is described as follows: binders from COS7 lysate, DM2A8 probe, primary screen, torsin A project, cell lysate, small-molecule microarray, fluorescence 635/667 (AID 1065). The settings on record: higher = more signal, COS7 lysate expressing mutant human TOR1A.
Experiment [3] in a line: small molecules captured by biotinylated probe aFGF2 – biochemical, small-molecule microarray, fluorescence 635/667, stem cell growth factor project, primary screen (AID 1067).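 Also: measures binding of biotinylated aFGF2 protein to printed compounds on slides; z-score merges feature fluorescence and signal-to-noise across triplicate slides.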 The settings on record: higher = more signal.
The nature of experiment [4]: small molecules captured by biotinylated probe aFGF10 – biochemical, small-molecule microarray, fluorescence 635/667, stem cell growth factor project, primary screen (AID 1071).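 Also: score merges 667 nm spot intensity and signal to noise from triplicate slides.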 The settings on record: higher = more signal.
The target in experiment [5] is Neurogenic locus notch homolog protein 2 (Homo sapiens) (UniProt Q04721). The experiment in a line: small molecules binding Notch2 protein – biochemical, small-molecule microarray, 635 nm fluorescence, stem cell growth factors, primary screen (AID 1073). The settings on record: higher = more signal.
Experiment [6] concerns the target Pro-neuregulin-1, membrane-bound isoform (Homo sapiens) (UniProt Q02297). Description: small molecules binding neuregulin-1 protein – biochemical, small-molecule microarray, fluorescence 635/667, psychiatric disease protein project, primary screen (AID 1075).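 Also: score combines 667 nm spot fluorescence with signal to noise.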 The settings on record: NRG1 binding, 635 nm fluorescence, higher = more signal.
In experiment [7] the test system is Neuregulin-1 EGF-like domain. Description: small molecules binding NRG1 EGF domain – biochemical, small-molecule microarray, 635 nm fluorescence, primary screen (AID 1081).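 Also: binding of the protein to compounds printed on small-molecule microarray slides.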 The settings on record: higher = more signal.
Experiment [8] is described as follows: FRG1 expression reporter modulators in myotubes – cell-based, C2C12 myotubes, firefly/Renilla luciferase, luminescence, FRG1 inhibition for FSHD, primary screen (AID 1084). The settings on record: FRG1 promoter luciferase, higher = more signal, called active from +8 up or from −8 down.
Experiment [9] can be described thus: small molecules captured by biotinylated probe aFST – biochemical, small-molecule microarray, fluorescence 635/667, stem cell growth factor project, primary screen (AID 1086).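 Also: score merges 667 nm fluorescence with signal-to-noise of each printed compound spot.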 The settings on record: higher = more signal.
Experiment [10] can be described thus: binders of probe aHhip on microarray, primary screen, stem cell growth factor project, biochemical, small-molecule microarray, fluorescence 635/667 (AID 1087).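 Also: score merges spot fluorescence at 667nm with spot signal to noise ratio.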 The following applies: higher = more signal.
The test system of experiment [11] is PRMT1 (protein arginine N-methyltransferase 1). The experiment in a line: small molecules binding arginine methyltransferase PRMT1 – biochemical, small-molecule microarray, 635 nm fluorescence, primary screen (AID 1088).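 Also: binding of Prmt1 protein to compounds spotted on small-molecule microarray slides.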 The following applies: higher = more signal.
A short description of experiment [12]: growth effects on S. cerevisiae YJM789 – YJM789 clinical isolate, OD600, 24 h, basal, primary screen (AID 1089).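 Also: growth of clinical yeast isolate S. cerevisiae YJM 789 seeded 1000 cells per well; test concentration not given here.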 The settings on record: higher = more signal, called active from +8 up or from −8 down.
Experiment [13] in a line: S. pombe growth modifiers, basal conditions – strain 972, OD600, 24 h, no modulator, primary screen (AID 1090).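 Also: basal condition with compound alone and no growth modifier present; test concentration not given here.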 The following applies: S. pombe 972 growth, higher = more signal, called active from +8 up or from −8 down.
Experiment [14] can be described thus: budding yeast growth modifiers under rapamycin – strain BY4716, OD600, 96 h, primary screen (AID 1091). Also: test concentration not given here. The following applies: S. cerevisiae BY4716 + rapamycin, higher = more signal, called active from +8 up or from −8 down.
Experiment [15] has as its target Torsin-1A-interacting protein 2 (Homo sapiens) (UniProt Q8NFQ8). The experiment in a line: small molecules binding lysate-expressed LULL1 – cell lysate, human LULL1 lysate, 635/667 nm fluorescence, primary screen (AID 1092).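 Also: score merges per-feature 667 nm fluorescence with signal-to-noise.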 The settings on record: small-molecule microarray, hLULL1 lysate binding, 635 nm fluorescence; higher = more signal.
Experiment [16] in a line: optical density change of DRC41 E. coli – strain DRC41, OD650, 24 h, E. coli filamentation project, primary screen (AID 1093).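 Also: MC1000 strain lacking acrAB efflux and sulA so SOS filamentation is blocked; test concentration not given here.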 The settings on record: E. coli DRC41 growth, higher = more signal, called active from +8 up or from −8 down.
Experiment [17] can be described thus: probe aLefty2 binding to arrayed compounds – biochemical, biotinylated probe, 635/667 nm fluorescence, primary screen (AID 1094).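 Also: score merges spot fluorescence near 667 nm with spot signal-to-noise ratio.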 The following applies: small-molecule microarray, higher = more signal.
Experiment [18] has as its system Noggin (protein binding on small-molecule microarray). Description: small molecules binding Noggin protein – biochemical, 635/667 nm fluorescence, primary screen (AID 1095).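 Also: score merges 667 nm feature fluorescence with signal to noise over triplicate slides.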 The settings on record: 635 nm fluorescence, higher = more signal.
The target in experiment [19] is Neurogenic locus notch homolog protein 3 (Homo sapiens) (UniProt Q9UM47). Description: small molecules binding NOTCH3 protein – biochemical, 635/667 nm fluorescence, primary screen (AID 1096). The settings on record: small-molecule microarray, 635 nm fluorescence, higher = more signal.
A short description of experiment [20]: probe aEGFR binding to arrayed compounds – biochemical, biotinylated probe, 635/667 nm fluorescence, primary screen (AID 1097).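 Also: probe is a biotinylated anti-EGFR antibody binding compounds printed on slides; score combines fluorescence near 667 nm and signal to noise of each spot.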 The settings on record: small-molecule microarray, higher = more signal.

Activity calls are given as the source filed them.

Pro-neuregulin-1, membrane-bound isoform (Homo sapiens), sequence (Q02297 whole entry, looked up, the tested form may be a part, canonical isoform): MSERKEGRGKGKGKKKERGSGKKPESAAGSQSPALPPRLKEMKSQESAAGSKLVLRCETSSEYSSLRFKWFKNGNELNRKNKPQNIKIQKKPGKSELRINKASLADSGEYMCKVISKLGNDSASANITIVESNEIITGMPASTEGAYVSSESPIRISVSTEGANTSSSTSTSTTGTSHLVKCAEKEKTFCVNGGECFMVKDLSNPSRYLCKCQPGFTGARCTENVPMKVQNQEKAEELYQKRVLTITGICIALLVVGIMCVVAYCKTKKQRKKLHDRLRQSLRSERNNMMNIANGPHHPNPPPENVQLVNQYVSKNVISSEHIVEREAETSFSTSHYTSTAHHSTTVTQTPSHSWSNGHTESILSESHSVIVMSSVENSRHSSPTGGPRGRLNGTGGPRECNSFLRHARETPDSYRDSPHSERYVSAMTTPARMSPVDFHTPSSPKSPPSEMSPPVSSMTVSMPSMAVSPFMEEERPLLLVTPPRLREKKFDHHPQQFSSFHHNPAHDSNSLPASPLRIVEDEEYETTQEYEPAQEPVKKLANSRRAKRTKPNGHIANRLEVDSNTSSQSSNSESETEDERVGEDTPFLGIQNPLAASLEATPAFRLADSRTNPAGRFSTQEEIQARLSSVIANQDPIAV
Neurogenic locus notch homolog protein 2 (Homo sapiens), sequence (Q04721 whole entry, looked up, canonical isoform): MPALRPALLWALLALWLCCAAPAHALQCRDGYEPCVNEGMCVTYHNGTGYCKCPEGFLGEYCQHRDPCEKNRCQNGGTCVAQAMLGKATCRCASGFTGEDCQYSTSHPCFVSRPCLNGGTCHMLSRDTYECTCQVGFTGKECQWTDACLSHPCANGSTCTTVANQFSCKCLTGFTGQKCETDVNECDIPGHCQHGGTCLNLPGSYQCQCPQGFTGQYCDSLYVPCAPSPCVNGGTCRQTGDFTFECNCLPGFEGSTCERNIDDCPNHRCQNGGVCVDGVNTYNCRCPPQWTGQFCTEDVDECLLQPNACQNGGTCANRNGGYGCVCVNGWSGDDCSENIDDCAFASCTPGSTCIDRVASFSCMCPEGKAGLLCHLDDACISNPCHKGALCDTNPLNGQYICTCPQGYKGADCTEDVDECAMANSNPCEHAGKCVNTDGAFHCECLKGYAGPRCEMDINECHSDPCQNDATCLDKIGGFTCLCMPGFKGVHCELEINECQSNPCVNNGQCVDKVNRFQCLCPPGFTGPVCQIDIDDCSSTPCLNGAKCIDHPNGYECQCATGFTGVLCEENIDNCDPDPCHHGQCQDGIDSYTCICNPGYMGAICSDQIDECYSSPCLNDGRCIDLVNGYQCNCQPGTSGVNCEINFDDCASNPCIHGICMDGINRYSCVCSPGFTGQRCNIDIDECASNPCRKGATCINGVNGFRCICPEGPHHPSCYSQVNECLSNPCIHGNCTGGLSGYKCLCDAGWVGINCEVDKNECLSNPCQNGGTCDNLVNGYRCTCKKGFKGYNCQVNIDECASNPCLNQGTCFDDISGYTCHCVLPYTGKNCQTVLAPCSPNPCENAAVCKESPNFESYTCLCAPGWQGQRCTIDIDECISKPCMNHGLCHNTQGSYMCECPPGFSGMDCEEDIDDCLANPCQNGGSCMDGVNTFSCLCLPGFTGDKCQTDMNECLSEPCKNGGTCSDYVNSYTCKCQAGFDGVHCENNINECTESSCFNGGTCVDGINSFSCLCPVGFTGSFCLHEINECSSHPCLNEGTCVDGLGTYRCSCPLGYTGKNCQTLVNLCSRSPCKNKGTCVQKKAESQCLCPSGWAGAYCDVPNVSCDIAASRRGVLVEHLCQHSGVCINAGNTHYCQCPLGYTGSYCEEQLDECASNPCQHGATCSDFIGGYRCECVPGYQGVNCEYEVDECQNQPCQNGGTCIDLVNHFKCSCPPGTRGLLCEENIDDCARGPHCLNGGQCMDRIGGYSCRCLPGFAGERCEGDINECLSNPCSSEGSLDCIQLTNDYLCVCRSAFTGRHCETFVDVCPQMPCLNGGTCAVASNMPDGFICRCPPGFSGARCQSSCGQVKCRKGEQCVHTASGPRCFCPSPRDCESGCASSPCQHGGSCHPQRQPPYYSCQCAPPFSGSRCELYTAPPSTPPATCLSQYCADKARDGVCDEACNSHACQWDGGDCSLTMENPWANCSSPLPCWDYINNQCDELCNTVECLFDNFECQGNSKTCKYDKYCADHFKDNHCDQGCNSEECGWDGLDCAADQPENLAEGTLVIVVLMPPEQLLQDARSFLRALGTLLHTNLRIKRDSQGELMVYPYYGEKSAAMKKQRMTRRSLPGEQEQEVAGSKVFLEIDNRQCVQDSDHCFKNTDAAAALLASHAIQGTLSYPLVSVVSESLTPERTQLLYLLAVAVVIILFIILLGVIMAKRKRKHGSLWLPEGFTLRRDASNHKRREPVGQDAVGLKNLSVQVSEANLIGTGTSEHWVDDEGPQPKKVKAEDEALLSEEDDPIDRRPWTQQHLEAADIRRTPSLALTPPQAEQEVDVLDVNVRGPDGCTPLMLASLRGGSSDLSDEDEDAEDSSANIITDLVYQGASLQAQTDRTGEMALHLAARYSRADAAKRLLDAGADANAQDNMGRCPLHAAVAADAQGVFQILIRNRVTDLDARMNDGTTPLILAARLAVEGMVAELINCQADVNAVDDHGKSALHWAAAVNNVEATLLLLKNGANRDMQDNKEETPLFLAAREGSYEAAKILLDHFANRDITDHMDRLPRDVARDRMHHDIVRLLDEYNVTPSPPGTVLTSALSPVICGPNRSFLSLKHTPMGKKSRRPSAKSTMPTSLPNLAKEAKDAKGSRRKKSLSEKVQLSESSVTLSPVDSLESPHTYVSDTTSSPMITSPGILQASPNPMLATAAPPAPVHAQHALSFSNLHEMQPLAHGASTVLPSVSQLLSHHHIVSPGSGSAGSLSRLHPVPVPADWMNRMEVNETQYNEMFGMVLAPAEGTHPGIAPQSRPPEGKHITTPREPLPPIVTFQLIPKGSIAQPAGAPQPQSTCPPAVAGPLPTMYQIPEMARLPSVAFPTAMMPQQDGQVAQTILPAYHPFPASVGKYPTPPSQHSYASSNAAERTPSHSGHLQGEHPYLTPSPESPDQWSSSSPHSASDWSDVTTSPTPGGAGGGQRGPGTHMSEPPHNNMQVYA
Torsin-1A-interacting protein 2 (Homo sapiens), sequence (Q8NFQ8 whole entry, looked up): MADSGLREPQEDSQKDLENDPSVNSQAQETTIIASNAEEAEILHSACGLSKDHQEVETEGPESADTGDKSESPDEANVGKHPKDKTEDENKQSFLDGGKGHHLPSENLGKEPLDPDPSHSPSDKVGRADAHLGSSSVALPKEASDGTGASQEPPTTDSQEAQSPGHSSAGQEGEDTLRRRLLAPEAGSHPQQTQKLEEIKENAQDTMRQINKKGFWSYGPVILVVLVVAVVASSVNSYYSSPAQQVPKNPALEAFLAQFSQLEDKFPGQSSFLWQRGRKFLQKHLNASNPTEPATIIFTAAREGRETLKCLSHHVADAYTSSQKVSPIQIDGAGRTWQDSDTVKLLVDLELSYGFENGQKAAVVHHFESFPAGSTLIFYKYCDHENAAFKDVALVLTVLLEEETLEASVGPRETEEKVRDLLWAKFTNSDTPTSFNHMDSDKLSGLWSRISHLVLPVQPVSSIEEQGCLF

On to `COCC(=C=CC[C@@H](O)c1cccc(OCCO)c1)C[C@@H](O)COCc1ccccc1`, for which the composite z-score in [1] was 0.506; in experiment [2] it was 1.35; in experiment [3], 0.0918; in experiment [4], 0.718; in experiment [5] it was -0.157; in [6], 2.11. Further, the composite z-score in [7] is 0.974; in experiment [9], 1.96; in experiment [10] it was -0.169; in [11], 0.881; in experiment [15], 3.81; in experiment [17], 0.217. In addition, the composite z-score amounted to 0.748 in experiment [18], 0.0417 in experiment [19] and 0.19 in experiment [20]. The z-score was -0.631 (inactive) in experiment [8]; -1.56 (inactive) in experiment [12]; -1.53 (inactive) in [13]; -0.592 (inactive) in experiment [14]; 1.36 (inactive) in [16].

For `C=C(COC)C(=O)CC[C@@H](OC(=O)c1cccnc1)c1cccc(OCCO)c1`, the composite z-score in experiment [1] is 0.0424; in [2] it was 0.759; in experiment [3] it was -0.0332; in experiment [4], 0.455; in [5], -0.0967; in experiment [6], 0.851. Besides, the composite z-score was 0.762 in [7]; 0.532 in experiment [9]; -0.171 in [10]; 1.37 in experiment [11]; 1.35 in [15]; 0.0932 in experiment [17]. Also, the composite z-score in [18] was 0.873; in experiment [19], 0.693; in [20], -0.0922. In addition, the z-score was 0.587 (inactive) in [8]; -0.686 (inactive) in [12]; -1.14 (inactive) in experiment [13]; -0.632 (inactive) in [14]; 0.726 (inactive) in experiment [16].

In the case of `N#Cc1ccc(C(O)C2C=CC3C(=O)N(c4ccccc4)C(=O)C3N2Nc2ccc([N+](=O)[O-])cc2)cc1` (stereo not given), the composite z-score turned out to be 0.561 in experiment [1]; 0.31 in [2]; 0.139 in experiment [3]; 0.863 in [4]; 1.58 in [5]; 1.77 in [6]. In addition, the composite z-score in [7] was 1.28; in experiment [9] it was 1.02; in experiment [10], -0.175; in experiment [11] it was 1.51; in experiment [15] it was 3.13; in [17], 0.0913. For the same molecule, the composite z-score in experiment [18] is -0.463; in [19], 1.09; in [20], 0.0522. Moreover, the z-score in experiment [8] was 0.498 (inactive); in experiment [12], -0.107 (inactive); in experiment [13] it was 0.602 (inactive); in experiment [14] it was 2.45 (inactive); in [16], -0.684 (inactive).

As for `C=CC[C@]1(C(=O)OC)N=C(c2ccc(OCCCO)cc2)O[C@H]1c1ccccc1N=[N+]=[N-]`, the composite z-score is 0.638 in experiment [1]; 0.402 in experiment [2]; 0.288 in experiment [3]; 1.13 in [4]; 1.42 in experiment [5]; 1.5 in experiment [6]. Further, the composite z-score turned out to be 1.4 in [7]; 1.03 in [9]; 0.33 in experiment [10]; 1.54 in experiment [11]; 3.36 in [15]; 0.529 in [17]. Moreover, the composite z-score in experiment [18] was 1.41; in [19], 1.08; in experiment [20], 0.686. For the same molecule, the z-score in experiment [8] is 3.21 (inactive); in experiment [12], -0.747 (inactive); in experiment [13] it was -0.652 (inactive); in experiment [14] it was 1.35 (inactive); in [16], -0.225 (inactive).

On to `CCCCC(O)C1C=CC2C(=O)NC(=O)C2N1Nc1ccccn1` (stereo not given), for which the composite z-score was -0.197 in experiment [1]; -0.0611 in experiment [2]; -0.0691 in experiment [3]; 0.329 in [4]; 0.949 in experiment [5]; 0.699 in experiment [6]. Also, the composite z-score in experiment [7] is 0.683; in [9] it was 0.0344; in experiment [10], -0.128; in experiment [11] it was -0.357; in experiment [15] it was 0.0273; in experiment [17] it was -0.0825. The composite z-score in experiment [18] was -0.0426; in experiment [19] it was -0.421; in [20], -0.067. For the same molecule, the z-score in [8] is 0.86 (inactive); in experiment [12] it was 0.374 (inactive); in experiment [13], 0.667 (inactive); in [14], 0.0569 (inactive); in experiment [16] it was -1.73 (inactive).

Values taken from PubChem BioAssay.
